Measurements as given in publication PMC12136788.
Residue numbers refer to the chain shown, from its start. Whole data set: some 5,800 sequences, median “enrichment r” near 0.68, cut for the highest 2% near 11. For the sample, the highest values were picked, then their nearest neighbours and some sequences at random.

T1: UNK ZnF1-6 (called full-length) (human, UniProt Q9C0B0 30-357)
T1 sequence: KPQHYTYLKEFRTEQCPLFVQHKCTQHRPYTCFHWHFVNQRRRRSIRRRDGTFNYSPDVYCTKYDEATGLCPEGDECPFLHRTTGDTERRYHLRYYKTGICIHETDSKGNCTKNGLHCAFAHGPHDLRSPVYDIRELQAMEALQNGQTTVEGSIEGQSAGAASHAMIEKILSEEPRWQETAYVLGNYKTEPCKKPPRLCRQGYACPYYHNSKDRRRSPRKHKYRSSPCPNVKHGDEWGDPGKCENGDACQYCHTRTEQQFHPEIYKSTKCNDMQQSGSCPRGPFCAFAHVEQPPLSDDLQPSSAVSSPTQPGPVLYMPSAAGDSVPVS

B1: chr17:61865808:61865921:-|3pUTR|ENSG00000108506|unk|FALSE|unique (ssRNA)
RNA: GGGAGUUCUACAGUCCGACGAUCUUCUAUGAGAAUGAGUUUGUAGCUGUUUCAAAUCAUGAAGUGCAUAGUAUCACAUGUGAUAGAAUAUUUAUAACUUUUUAUUAGAUGCUUAAUGUUCAAUUAAGUAAUUUUGAUGUGAAACAACAGAGGAUUGAGCAUCA
B2: chr17:32711987:32712195:-|CDS|ENSG00000176658|control|control|control (ssRNA)
RNA: GGGAGUUCUACAGUCCGACGAUCUCCUUCAGACAAAGAGGCUGUCAAGAAACUAAUUGAACGGUGUGGUUUUCAGGAUGAUGUAGCUUAUGGGAAGACCAAAAUUUUCAUUCGAACACCCCGAACAUUGUUUACCUUGGAAGACAACAGAGGAUUGAGCAUCA
B3: chr12:293013:293114:-|CDS|ENSG00000073614|unk|FALSE|bound_elsewhere (ssRNA)
RNA: GGGAGUUCUACAGUCCGACGAUCACUAAAAGUGAAAGGAAAGGACUCUUCAGAGAAGAAACGGAAACGGAAGCUAGAAAAGGUAGAGCAACUUUUUGGAGAAGGAAAACAGAAGUCCAAGGAGUUAAAGAAAAUGGACAAACCCAACAGAGGAUUGAGCAUCA
B4: chr1:228098150:228098251:+|3pUTR|ENSG00000143761|msi1_unk|total|mutant (ssRNA)
RNA: GGGAGUUCUACAGUCCGACGAUCGCACCGUGCUGUAAAUGUGGCAGACGCAGCCUGCGGCCAGGCUUUUUAUUUAAUGUAAACCGUUUUUGUUUCCAAUGAGGCAGUUUCUGGUACUCCUAUGCAAUAUUACUCAGCUUUUUUCAACAGAGGAUUGAGCAUCA
B5: chr7:50445662:50445763:-|CDS|ENSG00000132436|msi1|FALSE|unique (ssRNA)
RNA: GGGAGUUCUACAGUCCGACGAUCGUUAUCUCAACGGGGAGAUGGUGAGCAUGAAUCUUCUAGAAGGAUAAAAACAGAAUUUUUAGUUCAAUUAGAUGGAGCAACAACAUCUUCUGAAGAUCGUAUCCUAGUGGUGGGAGCAACCAACAGAGGAUUGAGCAUCA
B6: ENSG00000120802:stop:overlap|stop_codon|ENSG00000120802|stop_codon|NA|stop_codon (ssRNA)
RNA: GGGAGUUCUACAGUCCGACGAUCGUGGAACAUUAUUUGGAGGAGAAGUAUGCAAAGUAAUUAAAAAGCGUGGAAAUAAACACUAGUAAAAUUAAGGACAAAAAGACAUCUAUCUUAUCUUUCAGGUACUUUAUGCCAACAUUUCAACAGAGGAUUGAGCAUCA
B7: chr17:81921741:81921842:-|3pUTR|ENSG00000197063|msi1|FALSE|unique (ssRNA)
RNA: GGGAGUUCUACAGUCCGACGAUCAAUUAUAUGUUUAAAAGUUAAAGAAAAAAGAGCUGCAGAGUAUUUAUAAAACUGUCUUUUAGAAAAAAAACAAGCAAGAAGACCAUUUGACCAUAUGAAUGGAAAAGGGAAGAAAGUAUACAACAGAGGAUUGAGCAUCA
B8: chr3:121431430:121432303:-|three_prime_utr|ENSG00000051341|control|control|control (ssRNA)
RNA: GGGAGUUCUACAGUCCGACGAUCUGGAAAGAACAGAGAUUACCCUUUCACCUACCUCAGCAAAACAAACUUUCAAGUCUUGAUAGACUUAGCCUAGUAAUUUUAUAGUGAGAGUUUCAAACUAUAUAUCAGUGUCUAUAGCAUCAACAGAGGAUUGAGCAUCA
B9: chr9:122240152:122240253:-|3pUTR|ENSG00000119446|msi1|FALSE|unique (ssRNA)
RNA: GGGAGUUCUACAGUCCGACGAUCCUUCUUGGAGUAUAGAAUUCACCAUUUUAUCCGUAAGUCUUCAAAGGAUUAUGGUGGACUAGAACUUACAUAGUGCAAAAUAGUCUUCUAUUUUUAAUAGGAACUUAGAAAAAACUUAGACAACAGAGGAUUGAGCAUCA
B10: chr11:22846921:22847509:-|three_prime_utr|ENSG00000255359|control|control|control (ssRNA)
RNA: GGGAGUUCUACAGUCCGACGAUCCUCCACCAUUUCGGAAAAAUAAACACAGUGCAAGUAUUUAAUAUCCAAGCUACAGGCUCUAGAAUUUUAUUAAAUGCCAUCUCUCACUACCAUAUUUUUCUUUCCUGUGGUAAACUUGAACAACAGAGGAUUGAGCAUCA
B11: chr4:150265445:150265561:-|3pUTR|ENSG00000198589|unk|FALSE|bound_elsewhere (ssRNA)
RNA: GGGAGUUCUACAGUCCGACGAUCGGAUUAGCAAAGCAGAAAACUGGCUGCUGGGUUCUGUAGUUUUAAAAAAUCUAUAUUUUUAGUCAUAAUGAGAAGUCUAUUUUCACCAAUUAUGGAAACAUACAGUGGAGCAAGUAAACCCAACAGAGGAUUGAGCAUCA
B12: chr12:123662440:123662541:+|3pUTR|ENSG00000111358|unk|FALSE|unique (ssRNA)
RNA: GGGAGUUCUACAGUCCGACGAUCAAUGGAAAUCACAAUUUUAAGUCUAGGAAAUAAAGUAUUAUAUAUACUUUCAAACAAGCUAGCAAGGCUUUUAUUAUUACUUUUUUAUUUGAAAUAUCUUAUAUAUUUGGUUAGUUCUGUCAACAGAGGAUUGAGCAUCA
B13: chr21:43695798:43695899:+|3pUTR|ENSG00000160208|msi1|FALSE|unique (ssRNA)
RNA: GGGAGUUCUACAGUCCGACGAUCACAAUAUUUUGUAAAAUGAUGCUUCCCCCUUCUCCAUGGUCUAGUCAAUUUUGUACAAUUAGGUAUCUGACUUUACAAGUUUGUUAUCCUUUCUAAUUUUUACUGAACUGAAAGCACAAACAACAGAGGAUUGAGCAUCA
B14: chr6:119178661:119178762:-|3pUTR|ENSG00000111885|msi1|FALSE|unique (ssRNA)
RNA: GGGAGUUCUACAGUCCGACGAUCGAAAGAAGCUUUGCCAAUUUUACUUAUUCGUGAUCAAUCAAGGAAAAUCUAAUAAAUUUUAGGCCAAAUAAGAAUAUAGCAUAUUUAGUAUGGUUAUAGUCAACACAGAGAUCACAACUUCAACAGAGGAUUGAGCAUCA
B15: ENSG00000198589:be:win_8701|3pUTR|ENSG00000198589|bound_else_gene|NA|bound_elsewhere_windowed (ssRNA)
RNA: GGGAGUUCUACAGUCCGACGAUCUGUAGUCUUUGCUUGACUUUUUUGGGGGGGAUUAGCAAAGCAGAAAACUGGCUGCUGGGUUCUGUAGUUUUAAAAAAUCUAUAUUUUUAGUCAUAAUGAGAAGUCUAUUUUCACCAAUUACAACAGAGGAUUGAGCAUCA
B16: chr4:150265445:150265561:-|3pUTR|ENSG00000198589|unk|total|mutant (ssRNA)
RNA: B11 RNA with U28C, A29C, U60C, A61C, U83C, A84C
B17: chr8:74853834:74853946:+|3pUTR|ENSG00000137558|unk|FALSE|unique (ssRNA)
RNA: GGGAGUUCUACAGUCCGACGAUCAAGUGCUUUUUUUUUUCUGAAUUAAUUAGGUAUUGGUAAAAUAUAUUUUUAAAUUUAGUUAGCUUUAUAAACACAAUUAGAAUUACAAUUAAUUAACAGAGGUAUAAUUGUCUCACUUUCCAACAGAGGAUUGAGCAUCA

These binders were tested against T1, UNK ZnF1-6 (called full-length) (assay: nsRBNS (natural sequence RNA bind-n-seq); RBNS binding buffer (assumed for nsRBNS): 25 mM Tris pH 7.5, 150 mM KCl, 3 mM MgCl2, 0.01% Triton X-100, 500 ug/ml BSA, 20 U/ml SUPERase-In, 4 C; UNK is unkempt and MSI1 is Musashi-1; names of the RNAs are library labels; protein concentration not given here; high values mean tight binding).

Question: How did the binding signal turn out when B1 was run?
Answer: The binding signal was 2.51 enrichment R.

Question: Which binding signal does the source give for B2 here?
Answer: The binding signal was 0.434 enrichment R.

Question: Which binding signal does the source give for B3 here?
Answer: The binding signal was 0.672 enrichment R.

Question: How did the binding signal turn out when B4 was run?
Answer: The binding signal was 0.896 enrichment R.

Question: Which binding signal does the source give for B5 here?
Answer: The binding signal was 0.853 enrichment R.

Question: With B6 as the binder, how does the binding signal read?
Answer: Its binding signal is 1.07 enrichment R.

Question: Which binding signal does the source give for B7 here?
Answer: The binding signal was 2.78 enrichment R.

Question: Which binding signal does the source give for B8 here?
Answer: The binding signal was 8.5 enrichment R.

Question: B9 was tested. Which binding signal did it give?
Answer: Its binding signal is 41.4 enrichment R.

Question: For B10, which binding signal is on record?
Answer: Its binding signal is 0.713 enrichment R.

Question: Which binding signal does the source give for B11 here?
Answer: The binding signal was 2.4 enrichment R.

Question: With B12 as the binder, how does the binding signal read?
Answer: Its binding signal is 12.5 enrichment R.

Question: With B13 as the binder, how does the binding signal read?
Answer: The binding signal was 1.9 enrichment R.

Question: Which binding signal does the source give for B14 here?
Answer: The binding signal was 2.15 enrichment R.

Question: B15 was tested. Which binding signal did it give?
Answer: The binding signal was 29 enrichment R.

Question: B16 was tested. Which binding signal did it give?
Answer: Its binding signal is 0.438 enrichment R.

Question: How did the binding signal turn out when B17 was run?
Answer: Its binding signal is 171 enrichment R.
